High-throughput results from PubChem.
Only some compounds are listed: those with a hit (about 4.8% of all), similar ones and a draw of the others.
ATXN viability = viability counter-screen for ATXN expression inhibitors | S2 cells (HEK-293 line with an ATXN2-luciferase reporter) viability, CellTiter-Fluor protease fluorescence, 24 h | Potency, µM (top dose mostly 56.7 µM), hits mostly cytotoxic | 400,000 tested, 0.49% active | AID 651635; also: potency is read from the fitted curve at half-maximal effect; nearly all actives have a fitted effect of over 40% in size
D3 antag = blocks the human D3 dopamine receptor. P35462. D3R cells, DiscoveRx beta-arrestin luminescence, antagonist mode; stronger effect = lower value. max response, negative = inhibition, %. 360,000 tested, 2.5% active; in the data active = max response below about -50%; inconclusive = no clear call, values can overlap the other calls; also: % is scaled to controls: 0 for no effect and ±100 for the full control effect
Target sequence (P35462 whole entry, looked up): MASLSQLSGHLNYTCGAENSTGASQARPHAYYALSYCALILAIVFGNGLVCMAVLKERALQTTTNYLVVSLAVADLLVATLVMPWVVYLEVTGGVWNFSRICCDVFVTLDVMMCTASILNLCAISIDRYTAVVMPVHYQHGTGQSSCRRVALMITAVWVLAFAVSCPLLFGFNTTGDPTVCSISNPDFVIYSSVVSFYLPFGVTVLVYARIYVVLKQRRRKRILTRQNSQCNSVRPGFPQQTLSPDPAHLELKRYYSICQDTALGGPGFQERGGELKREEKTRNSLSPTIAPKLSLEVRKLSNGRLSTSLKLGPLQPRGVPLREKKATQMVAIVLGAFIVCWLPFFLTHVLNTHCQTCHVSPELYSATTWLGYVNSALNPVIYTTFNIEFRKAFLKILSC
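Cells expressing the human receptor were seeded at 1500 cells/well, incubated overnight at 37 degrees C in 5% CO2, then exposed to library compounds with dopamine controls for 90 minutes at 37 degrees C before luminescent detection.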
HepG2 tox = counter-screen for TGF-b inhibitors: cytotoxicity in HepG2 cells. HepG2 CAGA-GFP viability, ATP luminescence, 18 h. Potency, µM (doses to about 46.1 µM), for inactives: at the top dose activity change, negative = cytotoxicity, hits mostly cytotoxic. 410,000 tested, 0.76% active; also: potency is read from the fitted curve at half-maximal effect
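HepG2 CAGA-GFP cells (1000/well, DMEM with 1% FBS) received compound, then TGF-beta at 500 pg/mL final, and were incubated 18 hours at 37 degrees C. Viability was read by CellTiter-Glo luminescence. Media-only wells were set as complete cell-killing and DMSO as no toxicity.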
DRD3 agonist = agonists of human D3 dopamine receptor; P35462; D3R DiscoveRx beta-arrestin cells, luminescence, 90 min; max activation, %; 410,000 tested, 0.58% active; in the data active = max activation above about 30%; also: 0% is about no effect
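Agonist mode: compounds and dopamine controls were applied to plated cells for 90 min at 37 degrees C after an overnight attachment at 1500 cells/well. Luminescent read-out followed 30 - 60 minutes at room temperature with DiscoveRx detection reagent.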
ATXN2 expr inh = ATXN2 expression inhibition. 360,000 tested, 0.72% active. Potency, µM (doses to about 57 µM), inactives show top-dose activity change, negative = inhibition, hits mostly inhibitors. HEK-293 ATXN2-luciferase reporter, luminescence, 24 h; also: potency is read from the fitted curve at half-maximal effect; % is scaled to controls: 0 for no effect and ±100 for the full control effect; nearly all actives have a fitted effect of over 55% in size
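ATXN2-luciferase reporter cells (luciferase flanked by upstream and downstream ATXN2 gene portions) were treated 24 h at 37 °C with compounds at up to 57 uM. SteadyGlo luminescence gave expression; GF-AFC fluorescence gave viability.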
TGFb SMAD3 inh = inhibitors of TGF-b signaling | HepG2 CAGA-GFP TGF-b/SMAD3 reporter, GFP fluorescence, 18 h; TGF-beta stimulated, 500 pg/mL final | Potency, µM (highest dose often 46.1 µM), for the others: top-dose activity, negative = inhibition, hits mostly inhibitors | AID 588855 | 410,000 tested, 1.2% active; also: potency is read from the fitted curve at half-maximal effect; % is scaled to controls: 0 for no effect and ±100 for the full control effect; nearly all actives have a fitted effect of over 65% in size
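Inhibition of TGF-beta-driven CAGA-GFP reporter expression in HEPG2 cells is measured by cellular GFP fluorescence after 18 h stimulation with 500 pg/mL recombinant TGF-beta in 1% FBS medium at 37 degrees C.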
The depositor's hits bear a star; i = inactive; ? = inconclusive; . = no result shown; ! = not active in a repeat. Unless noted, calls follow the shape of the dose curve; as a rule, active = well fitted curve in the direction sought with a large enough effect; inconclusive = small, poorly fitted or top-dose-only effect, or another doubt; inactive = no such curve, though single readings can be large; an effect the other way counts as inactive or inconclusive.

SMILES	ATXN viability	D3 antag	HepG2 tox	DRD3 agonist	ATXN2 expr inh	TGFb SMAD3 inh
COc1ccc(-c2oc3ccc(N4CCOCC4)cc3c2C#CC2(O)CCCCC2)cc1	?	89.9	-66.2%	84.4*	7.6%	?
C=CCn1c(C)cc(C(=O)Cn2ncc(Cl)c(Cl)c2=O)c1C	35.5µM*	-88.4*	-35.4%	-13.8	?	-1.4%
O=C(CS)Nc1ccccc1	i	.	.	-5.9	19.1%	.
CCn1nc(C(=O)Nc2ccc3nc(C)sc3c2)c2ccccc2c1=O	i	-86.5*	0.4%	0.6	1.2%	-1.1%
Cc1onc(C(=O)NN)c1-c1csc(COc2ccc(Cl)cc2)n1	i	4.4	3.0%	44.5*	1.7%	-9.8%
COc1ccc(NC(=O)CN2CCN(Cc3ccc4c(c3)OCO4)CC2)cc1OC	i	-73.1*	-0.4%	-10.1	-3.4%	-1.7%
CCc1ccccc1NC(=O)Cn1c(=O)n(CCc2ccccc2)c(=O)c2sc3ccccc3c21	i	.	-2.2%	-19.4	8.5%	-7.9%
Cc1cccc(OCCCCn2c(C3CC(=O)N(c4ccccc4Cl)C3)nc3ccccc32)c1 (configuration not stated)	i	.	3.0%	2.1	-18.2%	?
COc1ccccc1CNc1nc(NCc2ccc(NC(C)=O)cc2)c2sccc2n1	i	?	-78.4%	-12.6	?	17.8µM*
Cc1cc(O)ccc1C1(c2ccc(O)cc2C)OC(=O)c2ccccc21	i	-5.4	-4.0%	2.2	-4.5%	?
OCCC1CN(Cc2cccc(F)c2F)CCN1CCc1ccccc1 (configuration not stated)	?	-19.4	-16.4%	-13.1	2.3%	-8.9%
O=C1/C(=C\c2ccc(O)cc2)SC(=S)N1Cc1ccccc1	i	-81.9*	-43.3%	-24.1	-36.8%	?
CCOC(=O)c1ccc(NC(=O)CCCn2nc(C)c3sc4ccccc4c3c2=O)cc1	.	.	-11.1%	1.7	.	-5.1%
CC(C)C(NC(=O)c1ccccn1)c1nnc2n1CCN(Cc1ccc3ccccc3c1)CC2 (configuration not stated)	i	.	.	.	.	.
Cc1ccc(C(=O)Cc2nc3ccccc3[nH]2)cc1	i	-50.5*	-17.1%	-11.6	4.2%	-4.8%
Cc1ccc2nc(-c3ccc(C#N)cc3)c(Cc3cccc(Cl)c3)n2c1	i	-52.6*	-19.8%	-14.1	-10.7%	-11.8%
Cc1ccc(C(C)C)c(OCCCn2c(=O)oc3ccccc32)c1	i	.	-26.3%	4.2	2.4%	-27.3%
O=C(Cn1c2[n+](c3ccc(C(F)(F)F)cc31)CCCCC2)c1cccc([N+](=O)[O-])c1	i	-89.5*	0.7%	-12.3	.	-0.1%
CCC1(C)Cc2c(C#N)c(N)sc(=S)c2CO1 (configuration not stated)	i	-85.2*	-24.0%	-6.3	-4.9%	-0.8%
CCOc1ccc(CCNC(=O)c2ccc(-c3nc(COc4ccc(C)cc4)c(C)o3)cc2)cc1	i	.	-1.2%	0.4	0.6%	?
COc1ccc(-c2cc(=O)c3c(OC)c(OC)c(OC)c(OC)c3o2)cc1OC	i	40.9	-18.4%	40.3*	-3.0%	-1.9%
c1cc2[nH]snc2c2nc(C3CC3)nc12	?	24.3	-61.2%	33.9*	1.0%	?
COc1ccc(C(=O)NCC(c2ccc(Cl)cc2)N2CCCCC2)cc1 (configuration not stated)	?	.	-28.0%	-16.9	-26.7%	2.2%
O=C(CSCC(=O)N1CCCCC1)Nc1nc(-c2ccccc2)c(-c2ccccc2)s1	?	-51.2*	-7.1%	-11.6	?	?
C=C[C@@H]1c2ccccc2N(S(=O)(=O)c2ccc(C)cc2)[C@H](c2ccc(OC(C)=O)cc2)C1(C#N)C#N	?	?	-45.0%	4.9	?	?
SMILES	ATXN viability	D3 antag	HepG2 tox	DRD3 agonist	ATXN2 expr inh	TGFb SMAD3 inh
COc1ccc(NC(=O)c2ccc(NC(=O)c3cccs3)cc2)cc1	?	7.4	-16.9%	2.9	?	-1.8%
Cc1cccc(C(=O)NCC2CCCO2)c1 (configuration not stated)	i	-53.7*	-5.6%	3.1	14.1%	21.4%
Cc1nc(C(=O)NCC(=O)c2ccccc2)c(C(F)(F)F)o1	i	-58.8*	7.9%	-12.4	-17.6%	-1.5%
O=C(c1ccc(CSc2nc3ccncc3n2Cc2ccccc2)cc1)N1CCCCCC1	?	.	-19.7%	-1.2	-2.4%	?
COCCCN=Cc1c(C)[nH]n(-c2ccc(Br)c(C)c2)c1=O	i	-8.2	-29.6%	2.0	35.9%	?
CN1Cc2c(N3CCOCC3)nc3sc(C(=O)c4ccc(Br)cc4)c(N)c3c2CC1(C)C	.	-50.3*	10µM*	-21.6	?	?
C[C@H]1C[C@H](O)c2ccsc2S1(=O)=O	i	.	.	.	7.3%	.
Cc1cc2c(cc1C)N[C@]1(C[C@H]3CCCC(=O)N4CC[C@@H](C1)[C@@H]34)C(=NC(C)(C)CC(C)(C)C)N2	?	5.4	10µM*!	-25.4	-16.0%	?
COc1ccccc1-c1cc(C(=O)NC(C)c2ccccc2)no1 (configuration not stated)	i	-58.0*	-17.2%	-29.1	3.4%	-9.1%
N=C1N(c2ccccc2)C(=S)C(=Nc2ccccc2)N1c1ccccc1	i	-61.3*	19.7%	-10.6	34.4%	1.58µM*
COc1ccc(C(=O)C2CCCN(Cc3sc(N4CCCC4)nc3Cl)C2)c(OC)c1 (configuration not stated)	?	-65.1*	-52.3%	-20.3	-38.0%	?
O=C(/C=C/c1ccccc1)NC(NC(=S)Nc1ccc(Cl)cc1Cl)C(Cl)(Cl)Cl (configuration not stated)	?	-10.0	-45.3%	-4.3	?	?
COc1ccc(NC(=O)NCCN2CCc3ccccc3C2)cc1	i	-83.1*	7.8%	-16.2	-7.6%	14.2%
Cc1nn(C)c2c1c(-c1ccccc1)cc(=O)n2Cc1ccc(F)cc1	i	.	-10.2%	31.3*	-0.1%	5.6%
CCOC(=O)c1c(C)[nH]c(C(=O)OC(C(=O)N(C)C)c2ccccc2)c1C (configuration not stated)	.	.	1.7%	.	.	15.0%
CCN(CC)CCNC(=O)c1cc(Cl)c(N)cc1OC	i	-116.6*	0.6%	-90.5	-7.9%	0.7%
COc1cccc(NC(=O)COC(=O)c2c(F)cccc2Cl)c1	i	-61.5*	-1.9%	1.0	10.4%	0.4%
CC(C)(C)C(=O)OCC(=O)[C@H]1CC[C@H]2[C@@H]3CCC4=CC(=O)CC[C@]4(C)[C@H]3CC[C@]12C	.	.	.	-5.4	.	.
Cc1ccc(N(C)C(=O)Cn2nc(Cc3ccncc3)c3ccccc3c2=O)cc1C	.	.	-30.9%	-5.4	.	?
